The subject of assay [1] is MDA-MB-231. Briefly: cell viability relative to vehicle unstimulated control (fraction); higher = more viable cells. Particulars: pre-treatment time: 18 h then 24 h IFNg/TNF.
Assay [2] concerns MDA-MB-231. Briefly: kynurenine production, fold change vs DMSO IFNg/TNF control; higher = more kynurenine produced (less inhibition). Particulars: pre-treatment time: 18 h then 24 h IFNg/TNF. The essentials:
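After trichloroacetic acid and p-dimethylaminobenzaldehyde treatment, supernatants were read at 492 nm, with 0–100 μM standards. These came from MDA-MB-231 cells (7 × 10^4/well, 96-well plates) pre-treated 18 h with natural products in 0.1% DMSO and then exposed 24 h to IFNγ (1 U/ml) and TNF (6.25 ng/ml) at 37°C. Values for kynurenine production are fold changes over same-plate cytokine-stimulated vehicle wells, averaged over duplicate plates in the first screening round.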

± gives the standard deviation of the averaged measurements.
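Throughout, for cell viability relative to vehicle unstimulated control: viability of the cells left after supernatant collection, read with Deep Blue dye added for 4 h, as absorbance at 570 nm minus 600 nm.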

Turning to `CC(C)c1cccc(=O)c(O)c1` [Hinokitiol] (compound dose: 10 uM), the cell viability with MDA-MB-231 [1] was 0.9746 ± 0.0011. Moreover, the kynurenine production with MDA-MB-231 [2] came to 0.423 ± 0.025.

Take `COC(=O)C1=CO[C@@H](O[C@@H]2O[C@H](CO)[C@@H](O)[C@H](O)[C@H]2O)[C@H]2[C@@H]1C(=O)C[C@@H]2C` [Verbenalin] (compound dose: 10 uM): the cell viability with MDA-MB-231 [1] worked out at 0.953 ± 0.052. The kynurenine production with MDA-MB-231 [2] amounted to 0.834 ± 0.12.

For the molecule `CC(C)=CCC[C@](C)(O[C@@H]1O[C@H](CO[C@@H]2O[C@H](CO)[C@@H](O)[C@H](O)[C@H]2O)[C@@H](O)[C@H](O)[C@H]1O)[C@H]1CC[C@]2(C)[C@@H]1[C@H](O)C[C@@H]1[C@@]3(C)CC[C@H](O[C@@H]4O[C@H](CO)[C@@H](O)[C@H](O)[C@H]4O[C@@H]4O[C@H](CO)[C@@H](O)[C@H](O)[C@H]4O)C(C)(C)[C@@H]3CC[C@]12C` [Ginsenoside Rb1] (compound dose: 10 uM), the cell viability in the assay on MDA-MB-231 [1] was 1.02. Also, in the assay on MDA-MB-231 [2], the kynurenine production was 1.08 ± 0.11.

Take `CC(C)=CCC/C(C)=C/CO` [Geraniol] (compound dose: 10 uM): the cell viability in the assay with MDA-MB-231 [1] stood at 0.998 ± 0.042. Besides, in the assay on MDA-MB-231 [2], the kynurenine production was 0.829 ± 0.2.

Take `CC1(C)CC[C@]2(C(=O)O[C@@H]3O[C@H](CO)[C@@H](O)[C@H](O)[C@H]3O)CC[C@]3(C)C(=CC[C@@H]4[C@@]5(C)CC[C@H](O[C@@H]6O[C@H](C(=O)O)[C@@H](O)[C@H](O)[C@H]6O[C@H]6OC[C@@H](O)[C@H](O)[C@H]6O)C(C)(C)[C@@H]5CC[C@]43C)[C@@H]2C1` [Pseudoginsenoside RT1] (compound dose: 10 uM): the cell viability with MDA-MB-231 [1] amounted to 0.9758 ± 0.0023. The kynurenine production with MDA-MB-231 [2] was determined as 0.988 ± 0.14.

On to `CC(=O)OC1COC(OC2CCC34CC35CCC3(C)C(C6(C)CCC(C(C)(C)O)O6)C(O)CC3(C)C5CC(OC3OC(CO)C(O)C(O)C3O)C4C2(C)C)C(OC(C)=O)C1O` (centres undefined) [Isoastragaloside I] (compound dose: 10 uM), for which the cell viability in the assay on MDA-MB-231 [1] is 0.983 ± 0.0057. In addition, the kynurenine production in the assay with MDA-MB-231 [2] was 0.925 ± 0.059.

As to `OC[C@H]1O[C@@H](O[C@@H]2OC=C[C@H]3[C@H](O)[C@@H]4O[C@]4(CO)[C@@H]23)[C@H](O)[C@@H](O)[C@@H]1O` [Catalpol] (compound dose: 10 uM), the cell viability in the assay with MDA-MB-231 [1] worked out at 0.896 ± 0.28. Besides, the kynurenine production in the assay on MDA-MB-231 [2] was found to be 0.704 ± 0.58.

As to `CC(C)=CCC[C@](C)(O)[C@@H]1CC=C(C)CC1` [Levomenol] (compound dose: 10 uM), the cell viability with MDA-MB-231 [1] came to 0.676 ± 0.54. Moreover, the kynurenine production in the assay with MDA-MB-231 [2] came out at 1.16 ± 0.056.

`C=C(C)C1CC=C(C)CC1` (stereo not drawn) [(s)-(-)-limonene] (compound dose: 10 uM): the cell viability in the assay on MDA-MB-231 [1] is 0.944 ± 0.051. Moreover, in the assay on MDA-MB-231 [2], the kynurenine production turned out to be 0.84 ± 0.099.

Regarding `CC(C)=CC/C=C(\C)[C@H]1CC[C@]2(C)[C@@H]1[C@H](O)C[C@@H]1[C@@]3(C)CC[C@H](O[C@@H]4O[C@H](CO)[C@@H](O)[C@H](O)[C@H]4O[C@@H]4O[C@H](CO)[C@@H](O)[C@H](O)[C@H]4O)C(C)(C)[C@@H]3CC[C@]12C` [Ginsenoside Rg5] (compound dose: 10 uM), the cell viability in the assay with MDA-MB-231 [1] is 0.906 ± 0.032. For the same molecule, the kynurenine production in the assay with MDA-MB-231 [2] was determined as 0.876 ± 0.12.

Turning to `C[C@H]1O[C@@H](O[C@H]2CC[C@@]3(C)[C@@H](CC[C@]4(C)[C@@H]3C=CC3=C5CC(C)(C)CC[C@]5(CO)[C@@H](O)C[C@]34C)[C@]2(C)CO)[C@H](O[C@@H]2O[C@H](CO)[C@@H](O)[C@H](O)[C@H]2O)[C@@H](O[C@@H]2O[C@H](CO)[C@@H](O)[C@H](O)[C@H]2O)[C@H]1O` [Buddlejasaponin IVb] (compound dose: 10 uM), in the assay with MDA-MB-231 [1], the cell viability was found to be 1.07 ± 0.067. Besides, the kynurenine production in the assay with MDA-MB-231 [2] is 1.34 ± 0.071.

`C[C@H]1[C@H](C)CC[C@]2(CO)CC[C@]3(C)C(=CC[C@@H]4[C@@]5(C)CC[C@H](O)C(C)(C)[C@@H]5CC[C@]43C)[C@H]12` [Uvaol] (compound dose: 10 uM): the cell viability in the assay on MDA-MB-231 [1] came out at 1.03 ± 0.14. Also, the kynurenine production in the assay with MDA-MB-231 [2] turned out to be 0.98 ± 0.3.

With `CC(=O)c1c[nH]c2ccccc12` [3-acetylindol] (compound dose: 10 uM), in the assay on MDA-MB-231 [1], the cell viability is 0.955 ± 0.15. Also, the kynurenine production with MDA-MB-231 [2] amounted to 1.11 ± 0.14.

For the molecule `CC1=C[C@H]2[C@@H](CC1)[C@H](C)CC[C@H]2[C@@H](C)C(=O)O` [Dihydroartemisinic acid] (compound dose: 10 uM), in the assay on MDA-MB-231 [1], the cell viability amounted to 1.107 ± 0.0025. Besides, the kynurenine production in the assay on MDA-MB-231 [2] is 0.998 ± 0.035.

On to `CC1(C)C2CC=C(C=O)C1C2` (single isomer, unassigned; (-)) [(-)-Myrtenal] (compound dose: 10 uM), for which the cell viability in the assay with MDA-MB-231 [1] worked out at 0.988 ± 0.056. Further, the kynurenine production in the assay with MDA-MB-231 [2] came out at 0.941 ± 0.084.

On to `CC1(C)CCC[C@](C)([C@H]2CC[C@]3(C)[C@@H]2[C@H](O)C[C@@H]2[C@@]4(C)CC[C@H](O)C(C)(C)[C@@H]4CC[C@]23C)O1` [Panaxadiol] (compound dose: 10 uM), for which the cell viability with MDA-MB-231 [1] stood at 1.04 ± 0.013. The kynurenine production in the assay on MDA-MB-231 [2] was 0.719 ± 0.088.

On to `C[C@H]1O[C@@H](O[C@H]2CC[C@@]3(C)[C@@H](CC[C@]4(C)[C@@H]3C=C[C@]35OC[C@@]6(CCC(C)(C)C[C@H]63)[C@H](O)C[C@]54C)[C@]2(C)CO)[C@H](O)[C@@H](O[C@@H]2O[C@H](CO)[C@@H](O)[C@H](O)[C@H]2O)[C@H]1O` [Saikosaponin D] (compound dose: 10 uM), for which the cell viability in the assay on MDA-MB-231 [1] is 0.922 ± 0.044. Also, the kynurenine production in the assay with MDA-MB-231 [2] was found to be 0.603 ± 0.2.
